From PubChem BioAssay
Only some compounds are listed: those with a hit (about 18% of all), similar ones and a draw of the others.
DT40 TDP1 no CPT = qHTS for Inhibitors of human tyrosyl-DNA phosphodiesterase 1 (TDP1): qHTS in cells in absence of CPT; DT40 Tdp1-/- hTDP1 cells, no CPT, ATP luminescence, 48 h; Potency, µM (highest dose often 46.2 µM), for the others: at the highest dose activity change, negative = growth inhibition, hits mostly inhibitors; actives 15% (n = 420,000); AID 686978, 2013; also: potency is read from the fitted curve at half-maximal effect; nearly all actives have a fitted effect of over 55% in size
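Cells were dispensed at 400 per well, compounds added by pin tool, plates incubated ≥48 hr at 37 °C, then CellTiter-Glo added for 30 min at room temperature before luminescence reading. Line: DT40 Tdp1-/- complemented with hTDP1; camptothecin omitted.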
Six1-Eya2 blk = Six1/Eya2 interaction inhibition | AID 651725 | AlphaScreen GST-Six1/His-Eya2 binding, biochemical; stronger effect = lower value | activity change, % (test concentration not listed) | actives 0.56% (n = 360,000); in the data active = activity change below about -65%; inconclusive = mostly about -30% to -63%
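AlphaScreen luminescence read after one hour at 37 °C in darkness. Pin-transferred compounds met GST-Six1 and His-Eya2 protein (5X stock 250 nM/500 nM) plus glutathione donor and Ni-chelate acceptor beads (5X, 50 ug/mL).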
TDP1 cell CPT = growth inhibition of DT40 Tdp1-/-;hTDP1 cells with camptothecin (screen for TDP1 inhibitors). Potency, µM (titrated, usually from 46.2 µM), for the others: at the highest dose activity change, negative = growth inhibition, actives largely listed as inhibitors. actives 12% (n = 420,000). chicken DT40 Tdp1-/-;hTDP1 cells + 20 nM CPT, ATP luminescence, 48 h; also: potency is read from the fitted curve at half-maximal effect; nearly all actives have a fitted effect of over 55% in size
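Chicken DT40 Tdp1-/- cells stably complemented with human TDP1 were seeded at 400 cells/well in medium containing 20 nM camptothecin, exposed to pin-transferred compounds, and grown at 37 °C for at least 48 hr. Viability was read as ATP luminescence.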
TDP1 inh = TDP1 (human) enzyme inhibition. recombinant TDP1, AlphaScreen DNA substrate cleavage. Potency, µM (titrated, usually from 130 µM), for inactives: top-dose activity change, negative = inhibition, actives largely listed as inhibitors. actives 0.28% (n = 350,000). Q9NUW8; also: potency is read from the fitted curve at half-maximal effect; nearly all actives have a fitted effect of over 40% in size
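Signal: AlphaScreen proximity between streptavidin donor and anti-FITC acceptor beads on intact substrate. Reaction: Tdp1 1 nM, substrate 15 nM final, 5 min RT after 15 min compound preincubation.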
IL1B secr inh = inflammasome signaling inhibition, IL-1 beta readout; activity change, % at 57.5 µM; THP-1 LPS/ATP IL-1B secretion, AlphaLISA, 16 h; stronger effect = lower value; actives 4.7% (n = 360,000); in the data active = activity change below about -50%; inconclusive = mostly about -30% to -49%
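THP-1 cells pretreated 1 hr with compounds (up to 57.5 uM final), then stimulated with LPS (250 ng/mL final) plus ATP (1.25 mM final); secreted IL-1B measured by AlphaLISA after 16 hr, decreased signal indicating inhibition.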
CtBP-E1A inh = CtBP/E1A binding inhibition; AlphaScreen GST-E1A/His-CtBP binding, 1536-well; stronger effect = lower value; activity change, % (concentration not given with the values); actives 0.49% (n = 340,000); AID 651724; in the data active = activity change below about -65%; inconclusive = mostly about -30% to -63%
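Protein mix (5X: 125 nM each GST-E1A, His-CtBP) was incubated with pinned compound 2 h at 37 deg C in dark, in 50 mM Tris pH 8.0 buffer with 300 mM NaCl. Glutathione donor and nickel acceptor beads followed; AlphaScreen signal read after 1 h.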
An asterisk follows results filed as active; ? = inconclusive; / = not tested or not shown; [ ] = remark or other dose. Unless noted, calls follow the shape of the dose curve; as a rule, active = well fitted curve in the direction sought with a large enough effect; inconclusive = small, poorly fitted or top-dose-only effect, or another doubt; inactive = no such curve, though single readings can be large; an effect the other way counts as inactive or inconclusive. % is scaled to controls: 0 for no effect and ±100 for the full control effect.

SMILES | DT40 TDP1 no CPT | Six1-Eya2 blk | TDP1 cell CPT | TDP1 inh | IL1B secr inh | CtBP-E1A inh
COc1cc(/C=C/C(=O)OCC(=O)c2ccc[nH]2)ccc1O | -24.4% | 24.2 | -6.7% | / | -20.8 | -2.7
CN(C(=O)CSc1nnc(Cc2ccccc2F)n1N)C1CCS(=O)(=O)C1 (stereo not drawn) | -24.2% | 9.4 | 8.5% | -5.6% | 33.0 | 10.2
COC(=O)C1=C(C)NC(=O)NC1c1ccc(-c2ccccc2Cl)o1 (stereo not drawn) | 16.4µM* | 1.8 | 10.3µM* | 6.5% | 24.3 | /
COc1ccc(NC(=O)c2cc(C)nc3ccccc23)cc1S(=O)(=O)Nc1ccccc1Cl | ? | 2.9 | -13.9% | 2.7% | 18.4 | -11.6
OC(CN1CCN(c2ncc(C(F)(F)F)cc2Cl)CC1)c1ccccc1 (stereo not drawn) | ? | -0.2 | ? | / | 4.3 | /
Nc1c(C(=O)N/N=C/c2cccnc2)oc2nc(-c3ccccc3)cc(-c3ccco3)c12 | 14.6µM* | -4.8 | ? | / | / | -3.3
Cc1csc(N2CCCC2c2nc3cc(Cl)c(N4CCCCC4)cc3n2CCOCCO)n1 (stereo not drawn) | 6.1% | -7.1 | ? | / | ? | -1.4
Nc1ccc2oc(-c3ccc4nc[nH]c4c3)nc2c1 | 10.3µM* | -14.2 | 20.6µM* | 7.7%[56.1 µM] | -20.4 | -28.6
O=C1NCCCC1C(=O)N/N=C/c1cc([N+](=O)[O-])ccc1O (stereo not drawn) | ? | -69.1* | -21.6% | 7.0% | 83.6 | -96.3*
CCN(c1ccccc1)S(=O)(=O)c1cc(C(=O)NCC(c2ccc(OC)cc2)N(C)C)ccc1C (stereo not drawn) | 16.4µM* | -15.2 | ? | / | -74.2* | -10.5
CC1C(=O)N(Cc2cn(CCC3OCCCO3)nn2)CCS(=O)(=O)N1Cc1ccc(-c2ccccc2)cc1 (stereo not drawn) | 16.4µM* | -3.4 | ? | / | -10.9 | 2.0
CCOc1ccc(-n2c(-c3ccccc3)c[n+]3c2CCC3)cc1 | 1.03µM* | 0.2 | 1.03µM* | 5.5% | -68.3* | 2.6
O=C(COC(=O)CCC(=O)c1cccs1)Nc1ccc(S(=O)(=O)N2CCOCC2)cc1 | -23.5% | 1.9 | 8.5% | 2.1% | 0.0 | 2.9
CCc1ccc(Nc2n[n+](C)c(-c3ccc(C(=O)O)cc3)s2)cc1 | / | / | / | 1.2% | / | /
N#Cc1ccc(-c2cccnc2)nc1SCc1ccc(Cl)cc1Cl | -7.2% | -1.4 | -11.5% | 1.0% | -3.9 | 8.3
CC(C)Cn1nc(NC(=O)C2CCCO2)c2cc3ccccc3nc21 (stereo not drawn) | ? | 28.8 | ? | -5.2% | -2.0 | 19.9
COC1=C2C[C@H](C)C[C@H](OC)[C@@H](O)[C@@H](C)C=C(C)[C@H](OC(N)=O)[C@@H](OC)C=CC=C(C)C(=O)NC(=CC1=O)C2=O | 0.0251µM* | / | 0.0794µM* | 4.6% | / | /
CCOC(=O)N1CCN(C(=O)CN(c2ccc(C)cc2)S(=O)(=O)c2c(C)noc2C)CC1 | -27.9% | -2.4 | -20.4% | -3.1% | 13.8 | 0.5
FC(F)(F)c1cc(CCN2CCNC[C@@H]2c2ccccc2)cc(C(F)(F)F)c1 | ? | 2.0 | 16.4µM* | 0.5% | ? | 3.1
C/C(CCC12CC3CC(CC(C3)C1)C2)=N\NC(N)=S | 16.4µM* | -3.6 | 14.6µM* | 8.8% | -5.3 | 2.3
O=C(NC1CC1)C1=C[C@@H](c2ccc(Br)cc2)C[C@@H](OCCCCO)O1 | -21.4% | 4.4 | -19.2% | 5.1% | -7.6 | -0.6
CCc1ccccc1NC(=O)c1cccc(NC(=O)/C=C/c2ccco2)c1 | 20.6µM* | -20.7 | 18.4µM* | -4.1% | -14.7 | -3.6
COc1ccc(C(=O)NCc2nnc(SCC(=O)N3CCC(C)CC3)o2)cc1OC | -19.7% | 2.4 | 6.4% | 1.3% | 2.8 | 1.1
CCCCn1cc(S(=O)(=O)c2ccc(OC)cc2)c(=O)c2cc(F)c(F)cc21 | ? | / | 18.4µM* | 1.3% | / | /
CC(=O)NC1C(=O)N(CC(C)C)c2ccccc21 (stereo not drawn) | 2.2% | -0.1 | -0.5% | -1.0% | 1.5 | 1.6
SMILES | DT40 TDP1 no CPT | Six1-Eya2 blk | TDP1 cell CPT | TDP1 inh | IL1B secr inh | CtBP-E1A inh
Cn1c(=O)c2c(nc(Br)n2Cc2ccc3ccccc3c2)n(C)c1=O | ? | -6.8 | 20.6µM* | 4.0% | -28.8 | -5.1
CCCCN(C=O)c1c(CC)nc2ccc(C(=O)Nc3cc(-c4ccccc4)ccc3OC)cn12 | 16.4µM* | -1.3 | ? | / | -69.5* | -7.0
COc1ccc(-c2cc3c(=O)n(CC(=O)Nc4cccc(Cl)c4)ncn3n2)cc1 | 19.5% | 5.8 | 5.4% | -0.1% | 2.3 | 1.7
O=C(/C=C/c1cccc(C(F)(F)F)c1)OCC(=O)N1CCN(c2ccccc2)CC1 | ? | -5.4 | ? | 0.5% | -1.9 | -6.2
NC(=S)NN=C1C=CCCC1 | 4.61µM* | -5.2 | 2.91µM* | / | 14.3 | -1.2
c1ccc(Nc2c3c(nc4ncnn24)CCC3)cc1 | -1.1% | -0.1 | -29.3% | 3.1% | 6.0 | 1.6
N#Cc1cc(C#N)c(SCC(=O)N2CC(=O)Nc3ccccc32)nc1N | 20.6µM* | -16.7 | 20.6µM* | -5.9% | -17.9 | /
O=C(COC(=O)c1cc([N+](=O)[O-])ccc1NCCO)Nc1cccc(S(=O)(=O)N2CCCC2)c1 | 13µM* | -12.9 | 29.1µM* | / | -4.6 | -15.1
COc1cc(C(=O)Nc2ccc(NC(=O)c3ccc(C(C)(C)C)cc3)cc2)cc(OC)c1OC | 3.26µM* | / | 2.91µM* | 1.9%[2.28 µM] | / | /
CCCCOCCCNC(=O)C[C@@H]1C[C@@]2(C(=O)OC)CCCCC=C2N(Cc2ccco2)C1=O | 16.4µM* | -4.6 | ? | / | 4.4 | 3.9
Cc1ccc(C2C3CN(C(C)C)CC=C3C(C#N)=C(N)C2(C#N)C#N)cc1 (stereo not drawn) | 12.6µM* | -13.9 | 15.8µM* | 6.8% | -2.8 | -12.1
CCC(CN(C)C)Oc1cc(NCc2ccccc2)c2ncn(C(C)C)c2c1 (stereo not drawn) | ? | -7.9 | 25.9µM* | 4.4% | 15.3 | -15.8
Cc1nc2ccc(S(=O)(=O)Nc3cccc(-c4nc5cccnc5s4)c3C)cc2s1 | 25.9µM* | -2.8 | ? | 2.6% | 40.7 | -5.1
O=C(NCC1OCCc2ccccc21)c1cc(COc2c(F)cccc2F)on1 (stereo not drawn) | 16.4µM* | 4.7 | -8.7% | 0.0% | -7.0 | 15.6
CCn1cc(/C=N\NC(=O)c2cc(-c3ccccc3OC)nc3ccccc23)c(C)n1 | 16.4µM* | -15.2 | ? | 2.6% | -1.9 | -20.2
